# Article PMC11062922 (Nature Chemical Biology, 2023)
# Like-named read-outs stand apart in the source and are kept apart here.
# Columns and labels:
# Design in all cases: species or system human, MV4-11 + K-562 + COLO205 + SK-N-BE2 + OVCAR-8
# [1] = test system: BMPR1A; conditions: read-out: apparent Kd, compound concentrations: 100 nM and 1000 nM (sheet 'Samples'), n = 1
# [2] = test system: SIK3; conditions: read-out: apparent Kd, compound concentrations: 100 nM and 1000 nM (sheet 'Samples'), n = 1
# [3] = test system: AURKA; conditions: read-out: apparent Kd, n = 1
# [4] = test system: ACVR2B; conditions: read-out: apparent Kd, n = 1
# [5] = test system: EPHB3; conditions: read-out: apparent Kd, compound concentrations: 100 nM and 1000 nM (sheet 'Samples'), n = 1
# [6] = test system: PIM2; conditions: read-out: apparent Kd, n = 1
# [7] = test system: CDK4; conditions: read-out: apparent Kd; compound concentrations: 100 nM and 1000 nM (sheet 'Samples'), CATDS: 1.3251728133645901E-2; n = 1
# [8] = test system: ERBB3; conditions: read-out: apparent Kd, compound concentrations: 100 nM and 1000 nM (sheet 'Samples'), n = 1
# [9] = test system: LIMK1; conditions: read-out: apparent Kd; compound concentrations: 100 nM and 1000 nM (sheet 'Samples'), CATDS: 7.0535341813333999E-2; n = 1
# [10] = test system: ADCK3; conditions: read-out: apparent Kd; compound concentrations: 100 nM and 1000 nM (sheet 'Samples'), CATDS: 0.47577761034239902; n = 1
# [11] = test system: CDK7; conditions: read-out: apparent Kd; compound concentrations: 100 nM and 1000 nM (sheet 'Samples'), CATDS: 2.7171532019021599E-2; n = 1
# [12] = test system: NUAK1; conditions: read-out: apparent Kd, compound concentrations: 100 nM and 1000 nM (sheet 'Samples'), n = 1
# [13] = test system: PRKAG1; conditions: read-out: apparent Kd; compound concentrations: 100 nM and 1000 nM (sheet 'Samples'), CATDS: 1.42415287056141E-2; n = 1
# [14] = test system: STK10; conditions: read-out: apparent Kd; compound concentrations: 100 nM and 1000 nM (sheet 'Samples'), CATDS: 8.8435588705339796E-3; n = 1
# [15] = test system: MAPK8; conditions: read-out: apparent Kd; compound concentrations:100 nM and 1000 nM (sheet 'Samples'); n = 1
# [16] = test system: SYK; conditions: read-out: apparent Kd, n = 1
# [17] = test system: PIK3CG; conditions: read-out: apparent Kd; compound concentrations: 100 nM and 1000 nM (sheet 'Samples'), CATDS: 5.9148900132827802E-2; n = 1
# [18] = test system: NQO1; conditions: read-out: apparent Kd; compound concentrations: 100 nM and 1000 nM (sheet 'Samples'), CATDS: 4.3711719751433897E-2; n = 1
# [19] = compound concentrations:100 nM and 1000 nM (sheet 'Samples')
compound,measurement,setting,value
COc1cc(Nc2ccnc3cc(-c4ccncc4)ccc23)cc(OC)c1OC.Cl [GW494610A],potency estimated from few doses,[1]; CATDS: 3.04170421320503E-2,486 nM
same,potency estimated from few doses,[2]; CATDS: 4.52892719114492E-2,160 nM
CCn1cc(-c2ccnc3[nH]c(-c4cccc(CN(C)C)c4)cc23)c(-c2ccc(NC(=O)N(C)C)cc2)n1 [GSK1070916],potency estimated from few doses,[3]; [19],197 nM
Cc1ccc(O)cc1Nc1ccnc2cc(-c3ccccn3)ccc12.Cl [GW440139A],potency estimated from few doses,"[4]; compound concentrations: 100 nM and 1000 nM (sheet 'Samples'), CATDS: 0.21714398687124201",5.63 nM
same,potency estimated from few doses,[5]; CATDS: 2.4596610963575599E-2,2120 nM
Nc1nc(-c2ccc3c(N)n[nH]c3c2)cc(N2CCCCC2)n1 [GSK2228768A],potency estimated from few doses,[6]; [19],1410 nM
CC(C)c1nc(-c2cccc(NS(=O)(=O)c3ccccc3)c2)c(-c2ccnc(Nc3ccc4c(c3)CN(C)CC4)n2)s1 [GSK1649598A],potency estimated from few doses,[7],1400 nM
same,potency estimated from few doses,[8]; CATDS: 1.39186209544408E-2,1140 nM
same,potency estimated from few doses,[9],38.5 nM
CCc1nc(-c2cccc(N(C)S(=O)(=O)c3ccccc3)c2)c(-c2ccnc(Nc3ccc(N4CCN(C(C)=O)CC4)nc3)n2)s1 [GSK1645895A],potency estimated from few doses,[10],196 nM
O=C1N=C(NCc2cccs2)SC1Cc1ccc2ncccc2c1 (stereo not drawn) [RO4629078-000],potency estimated from few doses,"[3]; compound concentrations: 100 nM and 1000 nM (sheet 'Samples'), CATDS: 9.8241479768662494E-3",700 nM
same,potency estimated from few doses,[11],112 nM
same,potency estimated from few doses,[5]; CATDS: 9.3855974911044807E-3,790 nM
same,potency estimated from few doses,[12]; CATDS: 9.4682639487438207E-3,771 nM
same,potency estimated from few doses,[13],314 nM
same,potency estimated from few doses,[14],935 nM
Cl.Oc1cccc(Nc2ccnc3cc(-c4ccncc4)ccc23)c1 [GW494601A],potency estimated from few doses,"[4]; compound concentrations: 100 nM and 1000 nM (sheet 'Samples'), CATDS: 0.269416694406998",2.16 nM
same,potency estimated from few doses,[1]; CATDS: 2.7920432625818298E-2,313 nM
same,potency estimated from few doses,[2]; CATDS: 2.0843232752511001E-2,1150 nM
Cc1cccc(-c2cc(-c3c[nH]nc3-c3ccccn3)ccn2)c1 [GW679395X],potency estimated from few doses,[4]; [19],1660 nM
same,potency estimated from few doses,[15],1610 nM
same,potency estimated from few doses,[16]; [19],2310 nM
O=C1N=C(NCCc2cccc(Cl)c2)S/C1=C\c1ccc2ncccc2c1 [RO4509201-000],potency estimated from few doses,[17],1370 nM
same,potency estimated from few doses,"[6]; compound concentrations: 100 nM and 1000 nM (sheet 'Samples'), CATDS: 5.4743223774465499E-2",1820 nM
COc1cccc(-n2ncc3c(N/N=C/c4ccc(C(=O)NCCN(C)C)cc4)ncnc32)c1.Cl [GW784307A],potency estimated from few doses,[1]; CATDS: 4.33451441122037E-2,353 nM
same,potency estimated from few doses,[8]; CATDS: 3.16220170710034E-2,874 nM
COc1ccc(Nc2nccc(N3CCC(NC(=O)Nc4ccc5c(c4)OCO5)C3)n2)cc1 (stereo not drawn) [GSK1379745A],potency estimated from few doses,"[4]; compound concentrations: 100 nM and 1000 nM (sheet 'Samples'), CATDS: 4.7768277435408998E-2",1050 nM
same,potency estimated from few doses,[18],1250 nM
same,potency estimated from few doses,"[16]; compound concentrations: 100 nM and 1000 nM (sheet 'Samples'), CATDS: 3.71249657659821E-2",1780 nM
CS(=O)(=O)CCNCc1ccc(-c2ccc3ncnc(Nc4ccc(OCc5cccc(F)c5)c(C(F)(F)F)c4)c3c2)o1 [GW576484X],potency estimated from few doses,[5]; CATDS: 4.6783581960199903E-2,2310 nM
same,potency estimated from few doses,[8]; CATDS: 5.8570940838060803E-2,1400 nM
same,potency estimated from few doses,"[6]; compound concentrations: 100 nM and 1000 nM (sheet 'Samples'), CATDS: 6.5177951129736497E-2",1150 nM
NC(=O)c1cccc(Nc2nccc(Nc3cccc4[nH]ncc34)n2)c1 [GW782612X],potency estimated from few doses,"[4]; compound concentrations: 100 nM and 1000 nM (sheet 'Samples'), CATDS: 0.173302967359416",52.4 nM
same,potency estimated from few doses,"[3]; compound concentrations: 100 nM and 1000 nM (sheet 'Samples'), CATDS: 4.2767473291312301E-2",808 nM
same,potency estimated from few doses,[1]; CATDS: 3.8772747112030999E-2,1090 nM
same,potency estimated from few doses,[12]; CATDS: 5.2412926017760202E-2,475 nM
